Sampled rows, rich in hits. Any-hit rate of the full collection: about 3.7%.
Sm TGR inh – inhibitors of Schistosoma mansoni thioredoxin glutathione reductase. Q962Y6. purified TGR, DTNB reduction, TNB absorbance 405 nm. Potency, µM (top dose mostly 114 µM), usual class: inhibitors. 360,000 compounds, 3% hits. AID 485364; note: nearly all actives have a fitted effect of over 60% in size
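TGR 20 nM + NADPH 100 uM (dispensed conc.), cpd preinc 15 min RT; start with NADPH (500 uM addition) then DTNB (15 mM addition). Kinetic TNB absorbance, 405 nm filter. Four-parameter Hill fit across titration.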
RE007 growth inh – less growth of the S. pombe RE007 Vpr strain; S. pombe RE007 Vpr strain, BacTiter-Glo ATP luminescence, 24 h; Potency, µM (highest dose often 92.2 µM), most hits filed as inhibitors; 360,000 compounds, 0.21% hits; active = well fitted falling curve with a large enough effect; inconclusive = small, poorly fitted or top-dose-only effect; inactive = no such curve, though single readings can be large or run the other way; note: nearly all actives have a fitted effect of over 50% in size
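Fission yeast RE007 carrying one integrated HIV-1 vpr copy, seeded at OD 0.01 in PMG+AL medium with 23 nL pinned compound. Grown 24 h at 30 degrees; viability read by BacTiter-Glo luminescence after 5 min.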
FMDV inh – foot and mouth disease virus antiviral activity. FMDV antiviral cell-based qHTS. Potency, µM (titrated, usually from 57.9 µM), most hits filed as inhibitors. 410,000 compounds, 1.2% hits; calls by dose curve; tested in HEK293T cells; note: read-out not given here; nearly all actives have a fitted effect of over 45% in size
Tb PYK inh – inhibitors of Trypanosoma brucei pyruvate kinase; Potency, µM (top dose mostly 76.8 µM), hits mostly inhibitors; AID 624173; Q57TT1; 410,000 compounds, 0.12% hits; TbPYK enzyme, Kinase-Glo Plus ATP luminescence, 45 min; note: nearly all actives have a fitted effect of over 50% in size
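Glycolytic pyruvate kinase of T. brucei was incubated with substrate, test compound and 130 uM ADP for 45 minutes at room temperature. Luminescent Kinase-Glo Plus signal was measured after 10 minutes.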
Numbers stand for hits; - = inactive; ? = inconclusive; . = not tested or not shown; [ ] = remark or other dose. Unless noted, calls come from the whole dose curve; as a rule, active = well fitted curve in the direction sought with a large enough effect; inconclusive = small, poorly fitted or top-dose-only effect, or another doubt; inactive = no such curve, though single readings can be large; an effect the other way counts as inactive or inconclusive.

SMILES	Sm TGR inh	RE007 growth inh	FMDV inh	Tb PYK inh
Brc1ccc(OCCN2CCOCC2)cc1	-	-	-	-
CCOc1ccc(C(=O)NC(=S)Nc2ncccc2C)cc1[N+](=O)[O-]	-	-	-	-
CC(=O)c1cccc(NC(=O)c2ccc(N(Cc3ccccc3)S(C)(=O)=O)cc2)c1	-	-	32µM	-
CCOC(=O)c1nnc(-c2ccccc2)nc1Sc1ccccc1Cl	-	-	25µM	-
COc1ccccc1N1CCN(c2nc(CNC(=O)C3CCOC(C)(C)C3)nc3ccccc23)CC1 (stereo not drawn)	.	.	-	.
COc1ccc(C(c2c(C)[nH]n(C(N)=S)c2=O)C(C#N)C#N)cc1 (stereo not drawn)	-	-	25µM	-
Cc1ccccc1OCCOc1ccccc1C=C(C#N)C#N	4µM	.	.	.
N#Cc1ccccc1NC(=S)NC(=O)c1cccs1	3.55µM	-	-	-
CCOC(=O)C1=C(C)OC(N)=C(C#N)C1c1ccc(OC)c(CSc2ccccn2)c1 (stereo not drawn)	25µM	-	-	-
COc1cc(Cl)c(NC(=O)CCS(=O)(=O)c2cc3c(cc2Cl)NC(=O)CO3)c(OC)c1	-	.	-	-
CC(C)(C)c1ccc(CN2N=Nc3ccccc3S2(=O)=O)cc1	13µM	-	?	-
Cn1c(=O)n(C)c2cc([N+](=O)[O-])c(N3CCN(C(=O)c4cccc(F)c4)CC3)cc21	.	-	?	-
Cc1ccc(C(=O)O)cc1-n1c(C)ccc1-c1ccccc1	32µM	.	-	-
COc1ccc(C(=O)COC(=O)/C=C/c2ccco2)cc1F	22µM	-	-	-
COc1ccc(CNC(=O)CSc2cccc3cccnc23)cc1	-	-	-	-
CCCCC(=O)Nc1nc(-c2ccc(S(=O)(=O)N3CCOCC3)cc2)cs1	-	-	?	-
O=[N+]([O-])c1ccccc1S(=O)c1ccccc1[N+](=O)[O-]	.	-[18.4 µM]	-	-
C=C1C(=O)c2sccc2C(c2ccc(OC)c(OC)c2)C1COC(C)=O (stereo not drawn)	.	-	13µM	-
N#CCCn1cc(C=C(C#N)C#N)c(-c2ccc(Cl)cc2)n1	1.3µM	-	?	-
Cc1ccc(C(=O)N/C(=C\c2ccc(-c3ccccc3[N+](=O)[O-])o2)C(=O)NCCCN(C)C)cc1	8.9µM	-	?	-
Cc1ncc(-c2ccc(F)cc2)c(C2CCCN(Cc3cccc(O)c3)C2)n1 (stereo not drawn)	.	.	-	.
CC(C)C(O)c1ccc2c(c1)CN(C(=O)c1ccccc1-n1cccn1)CCO2 (stereo not drawn)	.	.	-	.
CCC(=O)Nc1sc2c(c1C(=O)Nc1ccc(Br)cc1)CCCCC2	-	.	-	-
CC(O)(COc1ccccc1)c1ccc2c(c1)CN(C/C=C/c1ccco1)CCO2 (stereo not drawn)	.	.	-	.
C[C@@]12CCC[C@H]1[C@@H]1CC[C@H]3C[C@@H](O)CC[C@]3(C)[C@H]1CC2	.	.	.	-
SMILES	Sm TGR inh	RE007 growth inh	FMDV inh	Tb PYK inh
Cc1ccc(-c2nc(S(=O)(=O)c3ccc(C)cc3)c(N3CCOCC3)o2)cc1	3.55µM	-	-	-
Cc1ccc(/C=c2/sc3nnc(-c4ccccc4Cl)n3c2=O)o1	39.8µM	-	-	-
COc1cc(-c2cc(C)c3cccc(OC)c3n2)cc2c1OCCN(C(=O)CCn1ccc(C)n1)C2	.	.	-	.
CCCc1cc(=O)[nH]c(SCC(=O)Nc2nc(-c3ccccc3)cs2)n1	-	-	-	-
Cc1csc(C(=O)O)c1NC(=O)c1ccc(F)cc1	89µM	-	-	-
Cc1cc(-c2ccccc2)nc2cc(C(=O)Nc3ccc(Cl)c(Cl)c3)nn12	-	.	?	-
O=C(O)c1ccc2c(c1)C(=O)N([C@@H](C(=O)O)C(c1ccccc1)c1ccccc1)C2=O	-	.	.	.
COC(=O)c1c(C)oc(C)c1S(=O)(=O)NC(C)(C)C	25µM	-	-	-
CCn1c(=O)cc(OCC(=O)NCc2ccc(C)o2)c2ccccc21	35µM	-	-	-
COc1ccc(-c2nc3c(c(SCC(=O)Nc4cc(C)cc(C)c4)n2)Cc2c(CO)cnc(C)c2O3)cc1	-	.	-	-
O=C(N/N=C/c1cc(Br)c(Br)o1)c1ccc2c(c1)OCCO2	11.2µM	-	-	-
CC1CN(c2ccc([N+](=O)[O-])cc2F)CCN1C(=O)c1ccco1 (stereo not drawn)	-	?	?	-
O=C1C(SCCO)=C(SCCO)C(=O)c2ccccc21	0.5µM	-	10µM	4µM
Cc1ccc(S(=O)(=O)CC(CN2CCOCC2)N2CCOCC2)cc1 (stereo not drawn)	.	-	-	-
CCOC(=O)N1CCc2c(sc(NCc3sccc3C)c2C(=O)Nc2cc(OC)ccc2OC)C1	-	.	-	?
Cc1ccc(C)c(Nc2cc(C(=O)NC3CCCC3)c3ccccc3n2)c1	-	.	-	-
CCOc1cc(CNC(=O)c2cc(-c3ccc(Cl)s3)nc3ccccc23)ccc1OC	-	.	-	-
COc1ccc(-c2nc(Cn3c(SCc4ccc(C)cc4)nc4cccnc43)c(C)o2)cc1OC	-	.	-	-
Cc1cc(C)n2nc(-c3ccsc3-n3c(C)ccc3C)cc2n1	3.5µM	-	-	-
O=C(C=Cc1ccccc1)c1c[nH]c2ccccc2c1=O	.	-	-	-
O=[N+]([O-])c1c(Nc2ccc(O)cc2)cc(Cl)c2nonc12	0.32µM	.	22µM	-
CCc1ccc(NC(=O)c2ccc(F)c(S(=O)(=O)N(CC)c3ccccc3)c2)cc1	-	-	?	-
O=C(CSc1nc2ccc(Cl)cc2[nH]1)NC1CCCc2ccccc21 (stereo not drawn)	-	-	28µM	-
O=C(Nc1ccc(Br)cc1)Nc1nc2c(s1)CCCCCC2	-	.	-	-
CCOC(=O)CN1C(=O)c2cccnc2Oc2ccccc21	-	.	-	-
SMILES	Sm TGR inh	RE007 growth inh	FMDV inh	Tb PYK inh
O=C(C[n+]1ccccc1)Nc1ccccc1Br	0.1µM	-	-	-
Cc1nnc(NC(=O)c2cccc(S(=O)(=O)N3CCN(C)CC3)c2)s1	-	-	-	-
Cc1ccc(CNC(=O)Cn2c(=O)oc3ccccc32)o1	28µM	-	-	-
CCOc1ccc(NC(=O)Cc2coc3ccc(C)cc23)cc1	-	.	-	-
O=C(CCl)N(CCc1ccccc1)CCc1ccccc1	13µM	-	28µM	-
COc1cccc2c1cc1c(=O)n(CC(=O)NCc3ccc(C)o3)nc(C)n12	-	.	-	-
CC(=O)NC(c1ccc(C(C)C)cc1)c1ccc2cccnc2c1O (stereo not drawn)	-	?	-	-
O=C(NCc1ccco1)C1OCCc2ccccc21 (stereo not drawn)	22µM	-	-	-
COc1cccc(/C=C/c2nc(C#N)c(N3CCCCC3)o2)c1	-	.	-	-
COC(=O)c1ccc(NC(=O)CN(C)S(=O)(=O)c2ccc3c(c2)CCCC(=O)N3)cc1	-	.	32µM	-

High-throughput results: PubChem, National Center for Advancing Translational Sciences (NCATS)
